This passage reports Potency results from PubChem BioAssay (NCATS).

Inconclusive results are not listed. A call without a number means that no potency is given here. Calls of active or inactive are those of the source. The call rests on the fitted dose curve; in most records, active means well fitted cell-killing curve with a large enough effect; inconclusive means small, poorly fitted or top-dose-only effect, or effect the other way; inactive means no such curve, though single readings can be large or run the other way.
Potency means the concentration at half of the fitted maximal effect.

A short description of the assay: qHTS of pediatric cancer cell lines to identify multiple opportunities for drug repurposing: Confirmatory screen for MG 63 (6-TG R) cells (AID 1347119). Further: nearly all actives have a fitted effect of over 55% in size. The conditions noted are these: MG-63 (6-TG resistant) osteosarcoma viability; series mostly up to 45.9 µM. The text has this: Drug repurposing or repositioning has been offered as a strategy for drug development in oncology programs. This approach has special potential for childhood cancers and other rare or orphan diseases, where the expected return on new drug development has been a disincentive to pharmaceuticals.
In this project we exploit the poly-pharmacology of drugs to discover new indications via phenotypic screening of a panel of 19 well-characterized cell lines derived from solid tumors seen in children and adolescents. The goal is to identify approved drugs with previously unrecognized anticancer properties that has the potential to reveal new mechanisms and biological processes involved in carcinogenesis or drug resistance. We employed a titration-based paradigm (quantitative high-throughput screening or qHTS), where all compounds were tested at multiple concentrations for their effect on cell viability. Concentration-response curves (CRCs) were derived directly from the primary screen, and both potency and efficacy values were used to identify compounds with robust bioactivity profiles. We screened the NIH Chemical Genomics Center (NCGC) Pharmaceutical Collection (NPC) and Mechanism Interrogation Plate (MIPE) small molecule collections of approved and investigational compounds against these cell lines; and measured metabolically active cells after 48 hours of compound treatment as a proxy for cell viability.
Assay Submitter: Nathalia J. Martinez, National Center for Advancing Translational Sciences, National Institutes of Health, Rockville, MD, USA; email: natalia.martinez@nih.gov
[1] Shen, M et al. Quantitative high-throughput phenotypic screening of pediatric cancer cell lines identifies multiple opportunities for drug repurposing. Oncotarget 2017 Dec 19;9(4):4758-4772. PMID 29435139.
The cells were obtained from University of North Carolina (UNC), Pediatric Preclinical Testing Program (PPT), and Coriell Institute (CI).
qHTS cell viability assay:
Cells were assayed in growth media at a density of 500-1,000 cells/well. Five microliters of cells were dispensed into 1,536-well, white, solid-bottom, TC-treated plates (Greiner Bio One) using a multidrop dispenser and incubated at 37 degrees C, 5% CO2, under a humidified atmosphere for 5 hours. Twenty-three nanoliters of compounds and controls (neutral control DMSO or positive control bortezomib at final concentration of 2.3 µM) were subsequently transferred by Kalypsys pintool. For primary screens, the MIPE collection was tested at 11-point dilutions (final concentrations range from 0.78 nM to 46 µM) and the NPC collection at 8-point dilutions (final concentrations range from 0.59 nM to 46 µM). Compounds tested in follow-up screens were assayed at 11-point dilutions. Cells were incubated for 48 hours, followed by addition of 3 µL of CellTiter-Glo (Promega). After a 15 min incubation at room temperature, samples were analyzed for luminescence intensity using a ViewLux High-throughput CCD imager equipped with clear filters.
A general note: In qHTS, concentration-response curves come from the screen itself.
As to `CC[n+]1c(-c2ccccc2)c2cc(N)ccc2c2ccc(N)cc21`, the Potency is 5.85 µM (active).
For `CCCCCCCCCCCC[N+](C)(C)CCOc1ccccc1` the value was 20.8 µM (active).
Turning to `CCCCCCCCC(=O)NCc1ccc(O)c(OC)c1`, the Potency result is “inactive”.
As to `CN1[C@@H]2CC[C@H]1CC(OC(=O)c1cc(Cl)cc(Cl)c1)C2` (stereo partly specified), the Potency result is “inactive”.
For the molecule `C[C@@H]1O[C@@H](O[C@@H]2C=C3CC[C@@H]4[C@H](CC[C@]5(C)[C@@H](c6ccc(=O)oc6)CC[C@]45O)[C@@]3(C)CC2)[C@H](O)[C@H](O)[C@H]1O`, the Potency was 0.0083 µM (active).
Consider `Cc1ccc([N+](=O)[O-])[c]2c1[O][Hg]2`, for which the Potency was 5.22 µM (active).
With `COC(=O)C1=CCCN(C)C1` the entry was “inactive”; with `COc1ccc2c(C(=O)c3ccc(Cl)cc3)c(C)n(CC(=O)O)c2c1`, “inactive”.
For `CCc1ccc(C2CCNCC2)cc1` the value was “inactive”.
For `ClC1=C(Cl)C2(Cl)C(CBr)CC1(Cl)C2(Cl)Cl` (stereo unspecified) the value was “inactive”.
Turning to `COc1ccc(C(=O)N2CCCC2=O)cc1`, the Potency is 29.3 µM (active).
